Bioassay records deposited in PubChem by The Scripps Research Institute Molecular Screening Center.
DAX1 inh-1 – inhibits human nuclear receptor DAX1 | inhibition, % at 6.75 µM | HEK293 Gal4-DAX1 luciferase reporter, luminescence | actives 0.99% (n = 340,000) | P51843;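 active = inhibition above the mean over all tested compounds plus 3 SD, cut at about 4.2% in these data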;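 note: 0% = DAX1-transfected cells with DMSO and 100% = empty-vector control cells with DMSO; inhibition shows as a rise in luminescence from relieved DAX1 repression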
Target sequence (P51843 207-470 limits assumed): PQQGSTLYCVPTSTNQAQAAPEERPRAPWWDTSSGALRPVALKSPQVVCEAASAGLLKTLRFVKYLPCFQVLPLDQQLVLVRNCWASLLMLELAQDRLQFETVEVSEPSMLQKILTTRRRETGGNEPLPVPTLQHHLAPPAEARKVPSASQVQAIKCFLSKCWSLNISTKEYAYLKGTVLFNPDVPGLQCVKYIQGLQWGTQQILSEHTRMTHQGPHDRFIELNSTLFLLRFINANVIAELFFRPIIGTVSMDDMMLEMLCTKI
hgDAF-12 ag – hgDAF-12 agonism, primary luciferase screen. activation, % at 6.8 µM. actives 1.8% (n = 370,000). HEK293 GAL4-hgDAF12 UAS-luciferase reporter, agonist luminescence; normalized to butyrate control;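 active = activation above a cutoff set at the mean of all screened compounds plus 3 SD, cut at about 10% in these data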;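 note: 0% = DMSO wells and 100% = sodium butyrate wells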
hcDAF12 agonist – activators of H. contortus DAF-12 nuclear receptor. HEK293 hcDAF-12 lit1-tk-luc reporter, luminescence; 0% DMSO, 100% Δ7-dafachronic acid. activation, % at 6.8 µM. actives 1.4% (n = 370,000). AID 652067;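 active = activation above the mean of all tested compounds plus 3 SD, cut at about 5.5% in these data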;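 note: 100% = response to 3 µM Δ7-dafachronic acid high control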
DAX1 inh-2 – blocks DAX1 repression of SF-1 activated StAR promoter; AID 652010; inhibition, % at 6.8 µM; actives 1.1% (n = 370,000); HEK293T StAR-luciferase reporter, SF-1/DAX-1 repression relief;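 active = inhibition above the mean over all tested compounds plus 3 SD, cut at about 3.6% in these data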;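 note: 0% = DAX-1 cells with DMSO and 100% = cells lacking DAX-1 with DMSO; higher inhibition means more luminescence from relief of DAX-1 repression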
ssDAF12 agonist – activators of S. stercoralis DAF-12 nuclear receptor; HEK293 ssDAF-12/GRIP1 lit1-tk-luc reporter, luminescence; % of 3 µM dafachronic acid response; activation, % at 6.8 µM; actives 1% (n = 370,000); AID 652126;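 active = activation above the mean over all tested compounds plus 3 SD, cut at about 0.9% in these data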;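 note: 0% = DMSO-only wells and 100% = 3 µM delta7-dafachronic acid wells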
An asterisk follows results filed as active; . = no result shown. Rows were chosen to be rich in hits. Some 4.1% of all compounds tested hit in one or more screens of this group.

SMILES	DAX1 inh-1	hgDAF-12 ag	hcDAF12 agonist	DAX1 inh-2	ssDAF12 agonist
O=C(NCCc1c[nH]c2ccccc12)c1ccccc1	1	7	2	0	-1
O=C(COc1cc2oc(=O)c3c(c2cc1Cl)CCCC3)N1C[C@H]2C[C@@H](C1)c1cccc(=O)n1C2	5.7*	1	0	-1	-2
COc1ccc(-c2nc(-c3ccc(Br)cc3)no2)c(OC)c1	4	12*	4	3	1.0*
O=C(O)[C@@H]1C[C@@H](O)CN1	.	0	-1	0	-1
CC(=O)c1ccc(Nc2ncnc3c2oc2ccccc23)cc1	2	10	2	1	1.0*
N#Cc1ccc(-c2nc3ccc(Cl)cn3c2Cc2ccsc2)cc1	.	5	1	1	-1
COC(=O)C1=C(C)N(Cc2ccc(C(F)(F)F)cc2)C(=NCc2ccc(C(F)(F)F)cc2)NC1c1ccccc1 (stereo not drawn)	.	7	0	0	0
Cc1ccc(C(=O)/C=C/N(C)C)cn1	6.8*	-1	-2	2	-1
c1ccc(-n2cnnc2SCc2nc3ccccc3s2)cc1	3	7	5	1	1.0*
O=C(c1cc(COc2c(F)cccc2F)on1)N1C[C@H]2CC[C@H]1C2	1	11*	4	4	0
COC(=O)[C@]12C[C@H](CC(=O)NCCC(C)C)C(=O)N(Cc3ccc(Cl)cc3Cl)C1=C[C@H](C1CCCC1)O[C@@H]2C	.	0	-3	-1	-1
Cc1ccc(-c2ccc(NC(=O)C3C4C=CC(C4)C3C(=O)O)cc2)o1 (stereo not drawn)	0	13*	1	1	-1
CC1CN(S(=O)(=O)c2ccc(C(=O)Nc3ccc(S(=O)(=O)Nc4nccs4)cc3)cc2)CC(C)O1 (stereo not drawn)	3	-2	1	2	-1
Cc1ccc(NC(=S)NC(=O)C2CC2)c(C)c1	1	7	3	4.0*	0
COc1ccc(OCc2cc(C(=O)N3CCSCC3)no2)c(Cl)c1	1	10	3	3.9*	0
Cc1ccc(OCC(=O)N2CCN(c3ccc([N+](=O)[O-])c(N4CCOCC4)c3)CC2)cc1	1	2	0	-2	-2
O=C(O)c1cccc(N2C(=O)c3ccc4c5c(ccc(c35)C2=O)C(=O)N(c2cccc(C(=O)O)c2)C4=O)c1	4	-2	0	0	-1
Cc1cccc(OCC(=O)Nc2nonc2NC(=O)COc2cccc(C)c2)c1	0	0	-1	0	-1
CC(=O)Oc1cccc(NC(=O)c2cccc(C(=O)Nc3cccc(OC(C)=O)c3)c2)c1	0	0	-1	-1	-1
CCOC(=O)c1sc(N/N=C/c2ccccc2)nc1C	2	7	4	3	1.2*
COC(=O)[C@]12C[C@H](CC(=O)NCCCCc3ccccc3)C(=O)N(CCC3=CCCCC3)C1=C[C@H](C1CCCC1)O[C@@H]2C	.	2	-1	-1	-2
Brc1ccc(-c2noc(CCc3ccccc3)n2)o1	2	7	6.1*	2	0
O=C1CCCN1CCCNc1ncnc2c1cnn2-c1ccc(Cl)cc1	0	1	-1	0	0
CN(C)S(=O)(=O)c1ccc(C(=O)Nc2nc3ccccc3[nH]2)cc1	6.7*	8	1	3	-1
COC(=O)[C@]12C[C@H](CC(=O)N3CCCC3)C(=O)N(Cc3ccc4c(c3)OCO4)C1=C[C@H](COCc1ccccc1)O[C@@H]2C	.	-2	-2	0	-1
SMILES	DAX1 inh-1	hgDAF-12 ag	hcDAF12 agonist	DAX1 inh-2	ssDAF12 agonist
O=C1c2ccccc2C(=O)c2c(NCc3cccnc3)cccc21	0	4	-1	-1	-1
COc1cc(/C=N/NC(=O)c2ccc3c(c2)OCCO3)cc(Cl)c1O	0	3	0	0	-1
O=C(NN=C1CCCCCCCCCCC1)c1ccccc1F	0	12*	3	3	0
CC(C)CNC(=O)OCc1cn(Cc2ccccc2F)nn1	.	1	2	2	0
C=CCN(CC#Cc1ccccc1)Cc1ccc2c(c1)OCO2	.	-1	-1	-1	-1
CCc1nnc(NC(=O)C=C(C)C)s1	2	8	1	2	0
COc1ccc2c(c1OC)C(=O)OC2Nc1nc(-c2cc3cc([N+](=O)[O-])ccc3oc2=O)cs1 (stereo not drawn)	-1	0	-2	0	-1
CC1=Nc2ccccc2N=C(NC(=O)CN2CCN(c3ccccc3)CC2)C1c1ccccc1 (stereo not drawn)	0	-1	-1	0	-1
Cc1ccc(F)cc1C(=O)N1CCCCC1c1cc(C(=O)Nc2ccccc2)no1 (stereo not drawn)	.	-1	-2	-2	-2
COc1ccc(OC)c(C(=O)Nc2ccc3[nH]ccc3c2)c1	1	12*	4	2	0
Oc1ccc(Br)cc1-c1cc(-c2ccccc2F)[nH]n1	0	5	5.8*	1	0
Cn1ccnc1C1CCCCN1Cc1nc(-c2ccc(Cl)cc2)no1 (stereo not drawn)	1	12*	0	-1	-1
CSCCC(NC(=O)COc1ccccc1)C(=O)N(C)Cc1ccc(SC)cc1 (stereo not drawn)	1	-1	2	-2	-1
CCn1c(SCC(=O)OC(C)C)nnc1-c1ccccc1OC	2	-2	4	1	1.1*
CCSc1nnc(Cc2cc(=O)[nH]c(=O)[nH]2)n1-c1ccc(F)cc1	1	0	3	0	-1
c1ccc(-c2ccc(C3=Nn4c(nnc4-c4ccccn4)SC3)cc2)cc1	.	0	-3	-1	-1
O=[N+]([O-])c1ccc(OCCCN2CCC(C(O)(c3ccccc3)c3ccccc3)CC2)c(Cl)c1	.	-1	-2	1	-2
O=C(NCCc1ccccc1)c1ccc(S(=O)(=O)N2CCCCC2)cc1	1	0	-2	0	-2
Cc1ccc(-c2nn[nH]n2)cc1	-1	1	4	0	1.1*
Cc1nc2sc(C(=O)NCc3ccc4c(c3)OCO4)c(N)c2c(C)c1Cl	.	-1	-3	0	-1
CC(=O)NNC(=O)c1csc(-c2csc(C)n2)n1	7.3*	0	-2	0	-1
COCCCNC(=O)C[C@@H]1C(=O)N2CCCC3=C2[C@@]1(C(=O)OC)CCCC3	.	1	1	1	0
CCCC(=O)Nc1nnc(SCC(=O)Nc2ccc3c(c2)OCCO3)s1	0	-2	-2	0	1.5*
CC(C)Cc1nnc(NC(=O)CCC(=O)N2CCN(c3ccccc3F)CC2)s1	0	0	0	0	0
Cc1cccc(C(=O)Nc2ccc(N3CCN(S(C)(=O)=O)CC3)cc2)c1	0	11*	0	1	0
c1ccc2c(c1)Cn1nc(Cc3nc4c(s3)CCCC4)nc1-2	4.4*	6	5.7*	0	-1
CN(C)c1ccc(P(=O)(OCc2ccccc2)C(O)c2ccccc2)cc1 (stereo not drawn)	4.3*	-3	0	0	-2
O=Cc1cnc(N2CCCCC2)s1	7.1*	1	-1	1	0
Cc1ccc(-c2nnc(-c3cccs3)o2)cc1	2	11*	8.8*	4.4*	1.4*
